Whole data set: some 33,000 sequences, median “E-score (-0.5 to 0.5)” near -0.012, cut for the highest 2% near 0.27. The entries come from a sample that favours the highest values as a whole.
molecular target: T1, Vhr1 (UniProt P40522); assay: PBM E-score (8-mer binding enrichment) (E-score (-0.5 to 0.5)); higher = stronger / more preferred TF binding; conditions: protein concentration: 200 nM; construct: GST-full length
T1 sequence: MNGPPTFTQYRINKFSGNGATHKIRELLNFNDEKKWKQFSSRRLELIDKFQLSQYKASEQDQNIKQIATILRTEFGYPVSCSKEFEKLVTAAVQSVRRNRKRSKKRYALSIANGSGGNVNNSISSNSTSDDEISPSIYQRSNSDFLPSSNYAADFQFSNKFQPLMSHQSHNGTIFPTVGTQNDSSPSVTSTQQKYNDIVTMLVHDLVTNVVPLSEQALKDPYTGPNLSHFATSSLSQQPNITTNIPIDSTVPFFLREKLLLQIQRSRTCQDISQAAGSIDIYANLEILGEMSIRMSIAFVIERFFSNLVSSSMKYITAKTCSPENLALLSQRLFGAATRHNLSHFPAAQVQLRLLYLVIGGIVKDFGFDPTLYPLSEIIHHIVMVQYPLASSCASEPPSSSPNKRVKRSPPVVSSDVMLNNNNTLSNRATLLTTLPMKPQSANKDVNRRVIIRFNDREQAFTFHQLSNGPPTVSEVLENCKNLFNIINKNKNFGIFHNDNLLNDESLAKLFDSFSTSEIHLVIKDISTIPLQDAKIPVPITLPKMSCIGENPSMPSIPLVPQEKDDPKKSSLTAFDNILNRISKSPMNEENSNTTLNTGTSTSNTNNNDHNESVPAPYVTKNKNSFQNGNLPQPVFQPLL
Procedure: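 Universal 'all 10-mer' protein binding microarrays (Agilent AMADID 015681) probed with GST-tagged S. cerevisiae TFs (full-length or DBD) made by in vitro transcription/translation (PURExpress), about 100-200 nM. Bound TF was detected with fluorescent anti-GST. Each ungapped 8-mer (which stands for itself and its reverse complement) is scored by the PBM enrichment score (E-score), a modified Wilcoxon-Mann-Whitney statistic from -0.5 to +0.5, computed with the Universal PBM Analysis Suite. Scale: above 0.35 generally sequence-specific binding.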

| Sequence | PBM E-score |
| --- | --- |
| GAGAGTCC | -0.0872 |
| AGAGTCCC | -0.205 |
| ACGCACAT | 0.0403 |
| AATGATCA | 0.0798 |
| AAGTCATC | 0.323 |
| ATCGGTGA | 0.181 |
| CCCCACCG | 0.188 |
| GACTATGA | 0.289 |
| CTAATGAG | 0.0521 |
| AGAGTTTG | 0.0245 |
| GACTGGCA | -0.0149 |
| GCCTTCAC | -0.0812 |
| ATAGGCCG | -0.229 |
| GCCATAGC | -0.0742 |
| GTCATGTA | 0.141 |
| ACGATTGA | 0.0265 |
| CTAGCGAC | -0.00899 |
| CCGACTCC | 0.45 |
| ATGATGAC | 0.303 |
| CGGCCTCA | 0.024 |
| AAGCCACT | -0.0197 |
| ATAGGGCG | -0.0674 |
| AGACTCCA | 0.133 |
| AAGGGGCG | -0.0512 |
| GACCCGCC | 0.322 |

| Sequence | PBM E-score |
| --- | --- |
| ATTGACTA | 0.236 |
| CTAGGGGC | -0.146 |
| GGGTCAGA | -0.0746 |
| CACTTGAA | -0.042 |
| AGTCACCG | 0.418 |
| ACGACTCT | 0.261 |
| ATCTAAAA | 0.0219 |
| TAGTCATA | 0.356 |
| AGCGGTCG | -0.301 |
| GCCTTATA | -0.0741 |
| AACGAGTA | 0.134 |
| ATGCAGTA | 0.0873 |
| GCGCTGGA | 0.168 |
| ACTCTTAC | 0.163 |
| TGGTCCAA | -0.0804 |
| AAGCAAGT | -0.0526 |
| ATAGATGC | -0.0668 |
| CATGTCTC | 0.294 |
| AGGGTCAG | -0.161 |
| AACCCGCC | 0.136 |
| ATCCCCGC | 0.129 |
| GGAGTCCA | 0.163 |
| ACTGATAG | 0.167 |
| CCTCGCCG | -0.118 |
| GGCGCGAC | 0.275 |

| Sequence | PBM E-score |
| --- | --- |
| TAGAGGGA | -0.0999 |
| GCACCTGA | -0.00933 |
| GTGCGATA | 0.0799 |
| AACCCACG | 0.0933 |
| ACCATGAA | 0.276 |
| ACAGTCAA | 0.0811 |
| TCTTTCCA | -0.157 |
| ACTCACCG | 0.309 |
| CTGAGCCA | 0.247 |
| AAGAAAGC | -0.174 |
| ATAGGAGA | -0.00333 |
| ACCAACAT | 0.157 |
| CACACATA | 0.204 |
| ATCACACA | 0.282 |
| ATCTCAAA | -0.0488 |
| ACCGACTC | 0.34 |
| ACTGACTG | 0.0572 |
| ATGGTTCA | 0.366 |
| ATGGATCC | 0.144 |
| GAGGCAAC | -0.172 |
| AATATATA | 0.157 |
| ATACATAT | 0.367 |
| CGAAGAAC | 0.0807 |
| CGATGAAA | -0.0595 |
| ATAGACGG | 0.00408 |

| Sequence | PBM E-score |
| --- | --- |
| CGAATCAG | 0.344 |
| AGGATTCA | -0.0305 |
| ATGTCAGC | 0.072 |
| GATGACCA | 0.13 |
| AATGATTG | 0.199 |
| ATCCGGAC | -0.192 |
| AGGATTCC | 0.0112 |
| AGGACTTA | -0.0181 |
| CATACCCA | 0.271 |
| GCCGCCCA | 0.128 |
| CGACTCCC | 0.321 |
| CCAGTGGA | -0.118 |
| AGTCGGTA | -0.0272 |
| GGTGCAAC | -0.183 |
| GTCATCAC | 0.229 |
| GCTTTATA | -0.261 |
| CTCTCAAC | 0.00283 |
| AGTATATA | 0.33 |
| GCAGCTTA | -0.0202 |
| CCACTCCA | 0.0742 |
| TCACCCAA | 0.177 |
| TCAATTGA | -0.0329 |
| GGAGAAAA | -0.292 |
| GACAGACA | 0.294 |
| CTTAGTCC | 0.0119 |

| Sequence | PBM E-score |
| --- | --- |
| CCGCGCAA | -0.026 |
| ATAATCAC | 0.308 |
| AACCTCTC | -0.172 |
| CGTCACAC | -0.021 |
| ACTCACGG | 0.352 |
| TATAGGAA | 0.0238 |
| AGTAAATC | 0.0723 |
| ACATGACA | 0.206 |
| GAGTCAGA | 0.447 |
| AGTCGGAA | 0.293 |
| AGGCACAT | 0.0884 |
| CAACCCGC | 0.272 |
| CCGTCATC | -0.0774 |
| GCGGGTCC | -0.00354 |
| AATACCTC | 0.0406 |
| AATCAGGG | 0.133 |
| CGGTTCAA | 0.0706 |
| CAAGCGTG | -0.00913 |
| AAATCACG | 0.173 |
| GAGGGCTA | -0.228 |
| TCGCAGCA | 0.0961 |
| CATGATTC | 0.424 |
| CTGTGTGA | 0.306 |
| CCCGCCGA | 0.00185 |
| CCTCTGCC | -0.286 |

| Sequence | PBM E-score |
| --- | --- |
| CCAGGGAG | 0.09 |
| ATGACTTA | 0.349 |
| TGGTTGAA | -0.0692 |
| ATGACCAC | 0.176 |
| GTACAAAA | -0.0126 |
| ATTTGGTG | -0.068 |
| GTTTATAA | -0.168 |
| GCTGACCC | 0.0256 |
| ACGAACCC | -0.119 |
| GTGTCTTA | 0.0499 |
| ATCTGTTA | -0.0428 |
| CTGGAATC | 0.104 |
| ACTCATAG | 0.264 |
| ATGTAGTG | 0.114 |
| ACGCCCCA | 0.112 |
| ATACTGCA | 0.234 |
| ATCTCCAT | 0.0116 |
| ACGAGTCA | 0.43 |
| AGAGCCCT | -0.165 |
| ACCAGTCT | 0.0104 |
| ACTCCACA | 0.277 |
| AACTAGAA | -0.115 |
| AATAATCA | 0.203 |
| AGTGAGTC | 0.466 |
| CCGCAGTA | 0.0424 |

| Sequence | PBM E-score |
| --- | --- |
| AGACTCTC | 0.0937 |
| GGGCTTAC | -0.00595 |
| CACAATGA | 0.286 |
| GGAGTCAA | 0.354 |
| TAACACGA | 0.212 |
| CGCGGGGA | 0.292 |
| ATGATTGA | 0.344 |
| AACCTCAA | -0.195 |
| AGTCGACC | -0.0312 |
| AAACACTA | 0.0776 |
| AAACAAGA | 0.121 |
| ACCACATA | 0.125 |
| GTTGATTA | 0.239 |
| AATGGCTC | 0.137 |
| ACGCTCCT | -0.065 |
| ATAGTCAT | 0.411 |
| AATTAGTA | 0.146 |
| GACTCCGA | 0.428 |
| CTATGGCA | -0.132 |
| CATCATGC | 0.201 |
| AACAGGAT | -0.0425 |
| ATGCTCAA | -0.0744 |
